Laboratory results as given in PubChem BioAssay AID1159580 (chemical genetic matrix, 2015).
Screen size: about 5,500 compounds; about 2,000 (36%) were called active. Another 18% or so got no clear call; they are omitted. No stated cut-off is given here; in the data, active means normalized growth mostly below about 0.91 (no sharp cut-off); inconclusive means no clear call, values can overlap the other calls; inactive means mostly above about 0.92. The list shows a part of the results.

Experiment: chemical genetic growth profiling, strain panel (AID 1159580);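 further: tested at 20 µM; growth read once vehicle control cultures reached saturation at 30 °C; 1 = growth at the plate median or of vehicle wells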
Conditions: growth OD
[1] = S. cerevisiae deletion strains, locus YAL013W, strain DEP1, stronger effect = lower value
[2] = S. cerevisiae deletion strains, locus YBR229C, strain ROT2, stronger effect = lower value
[3] = S. cerevisiae deletion strains, locus YCL061C, strain MRC1, stronger effect = lower value
[4] = S. cerevisiae deletion strains, locus YDL101C, strain DUN1, stronger effect = lower value
[5] = S. cerevisiae deletion strains, locus YDR150W, strain NUM1, stronger effect = lower value
[6] = S. cerevisiae deletion strains, locus YEL061C, strain CIN8, stronger effect = lower value
[7] = S. cerevisiae deletion strains, locus YGR078C, strain PAC10, stronger effect = lower value
[8] = S. cerevisiae deletion strains, locus YHR030C, strain SLT2, stronger effect = lower value
[9] = S. cerevisiae deletion strains, locus YHR087W, strain rtc3, stronger effect = lower value
[10] = S. cerevisiae deletion strains, locus YJR043C, strain POL32, stronger effect = lower value
[11] = S. cerevisiae deletion strains, locus YJR075W, strain HOC1, stronger effect = lower value
[12] = S. cerevisiae deletion strains, locus YKL190W, strain CNB1, stronger effect = lower value
[13] = S. cerevisiae deletion strains, locus YLR039C, strain RIC1, stronger effect = lower value
[14] = S. cerevisiae deletion strains, locus YLR058C, strain SHM2 (second series), stronger effect = lower value
[15] = S. cerevisiae deletion strains, locus YLR085C, strain ARP6, stronger effect = lower value
[16] = S. cerevisiae deletion strains, locus YLR262C, strain YPT6, stronger effect = lower value
[17] = S. cerevisiae deletion strains, locus YML094W, strain GIM5, stronger effect = lower value
[18] = S. cerevisiae deletion strains, locus YMR219W, strain ESC1, stronger effect = lower value
[19] = S. cerevisiae deletion strains, locus YMR263W, strain SAP30, stronger effect = lower value
[20] = S. cerevisiae deletion strains, locus YMR307W, strain GAS1, stronger effect = lower value
[21] = S. cerevisiae deletion strains, locus YNL128W, strain TEP1, stronger effect = lower value
[22] = S. cerevisiae deletion strains, locus YNL153C, strain GIM3, stronger effect = lower value
[23] = S. cerevisiae deletion strains, locus YNL298W, strain CLA4 (second series), stronger effect = lower value
[24] = S. cerevisiae deletion strains, locus YNL322C, strain KRE1, stronger effect = lower value
[25] = S. cerevisiae deletion strains, locus YNR030W, strain Alg12, stronger effect = lower value
[26] = S. cerevisiae deletion strains, locus YPL055C, strain LGE1, stronger effect = lower value
[27] = S. cerevisiae deletion strains, locus YPL241C, strain CIN2, stronger effect = lower value
[28] = S. cerevisiae deletion strains, locus YPR135W, strain CTF4, stronger effect = lower value
[29] = S. cerevisiae deletion strains, locus YDL134C, strain PPH21, stronger effect = lower value

Measured: normalized growth

CC(C)c1ccc(NC(=S)NC(=O)c2ccc(C(F)(F)F)cc2)cc1
inactive: [1] 1 | [2] 1.02 | [3] 1.01 | [4] 1.01 | [5] 1 | [6] 1.02 | [7] 1.02 | S. cerevisiae deletion strains, locus YGR229C, strain SMI1, stronger effect = lower value 1.02 | [8] 1.1 | [9] 1.02 | [10] 1.01 | [11] 1 | [12] 1.02 | [13] 1.09 | [14] 1.02 | [16] 1.07 | [17] 1.02 | [18] 1.01 | [19] 1 | [20] 1.3 | [21] 1.02 | [22] 0.989 | [23] 1.06 | [24] 1.01 | [25] 1.01 | [26] 0.997 | [27] 1.13 | [28] 1.09
active: [15] 1.23 [resistant]

O=C(NC(=S)NCc1ccncc1)c1ccccc1
inactive: [1] 1.02 | [2] 1.01 | [4] 1.01 | [5] 0.983 | [6] 1 | [7] 1.01 | [8] 1.05 | [9] 1 | S. cerevisiae deletion strains, locus YJL187C, strain SWE1, stronger effect = lower value 0.973 | [10] 0.997 | [11] 1.03 | [12] 1.01 | [13] 0.928 | [14] 1 | [15] 0.969 | [16] 0.978 | [17] 1.01 | [18] 1 | [19] 1 | [21] 1.01 | [22] 1 | [23] 1.04 | [24] 1 | [25] 1.02 | [26] 1 | [27] 1.02 | [28] 0.929 | S. cerevisiae strains, strain wild type, stronger effect = lower value 1.01

CCC(C(=O)Nc1ccc(C(F)(F)F)cc1)c1ccccc1 (configuration not stated)
inactive: [1] 0.989 | [2] 0.984 | [3] 0.958 | [4] 0.956 | [29] 0.977 | [5] 0.952 | [6] 1.03 | [7] 0.958 | [8] 0.986 | [9] 0.998 | [10] 0.972 | [11] 0.96 | [12] 0.982 | [13] 0.923 | [14] 0.982 | [15] 0.925 | [16] 0.987 | [17] 0.981 | [18] 0.994 | [19] 0.99 | [21] 0.982 | [22] 0.968 | [23] 0.945 | [24] 0.99 | [25] 0.976 | [26] 1.01 | [27] 0.932 | [28] 0.906

O=C(NC(=S)Nc1ccccn1)c1ccccc1
inactive: [1] 0.962 | [2] 0.948 | [4] 0.942 | [29] 0.977 | [5] 0.956 | [7] 0.962 | [9] 1 | [10] 0.955 | [11] 0.988 | [14] 0.976 | [18] 0.964 | [19] 0.993 | [22] 0.933 | [24] 1
active: [6] 0.783 | [8] 0.401 | [13] 0.573 | [15] 0.428 | [16] 0.788 | [17] 0.777 | [20] 0.476 | [23] 0.67 | [25] 0.8 | S. cerevisiae deletion strains, locus YOL006C, strain TOP1, stronger effect = lower value 0.213 | [26] 0.825 | [27] 0.807 | [28] 0.552
